# According to PubChem BioAssay AID720517 (National Center for Advancing Translational Sciences (NCATS), 2013):
# Records with an inconclusive call do not appear. Entries that show only a call come without a potency. The source made the active and inactive calls. The call rests on the fitted dose curve; in most records, active means well fitted activation curve with a large enough effect; inconclusive means small, poorly fitted or top-dose-only effect; inactive means flat fitted curve, though single readings scatter.
# Experiment: qHTS for Inhibitors of Cell Surface uPA Generation: FP59 Counterscreen for Cherry-picked Compounds
# Conditions: FP59 anthrax toxin cytotoxicity counterscreen, cells; series mostly up to 115 µM
row,SMILES,Potency
1,COc1ccc(CNC(=O)C2CCC(CNS(=O)(=O)c3ccc(C)cc3)CC2)cc1 (stereo not given),inactive
2,c1ccc(C2[C@H]3CN(Cc4cccnc4)[C@H](c4ccccc4)C34CC2(c2ccccc2)C4)cc1 (stereo not given in full),inactive
3,COc1ccccc1CN1CC(C(=O)NCc2cccc(C)n2)CCC1=O (stereo not given),inactive
4,N#CCC(=O)N/N=C/c1ccc(OCC(=O)Nc2ccc(F)cc2)cc1,inactive
5,CC(C)(C)NC(=O)C(c1cccs1)N(C(=O)c1csnn1)c1ccccc1F (stereo not given),inactive
6,Cc1cc(/C=N/NC(=O)c2ccccc2F)c(C)n1-c1ccccc1,inactive
7,CC1CN(C(=O)CCC(=O)NCc2ccccc2)c2ccccc2S1 (stereo not given),inactive
8,COCCNC(=O)COCc1cc(-c2ccc3c(c2)OCO3)on1,inactive
9,Fc1ccc(CNc2ccccn2)cc1,inactive
10,CCc1ccc(NC(=O)Cn2cnc([N+](=O)[O-])c2)cc1,inactive
11,O=C(COC(=O)Cn1cnc2ccccc21)NCc1ccc(F)cc1,inactive
12,CN(CCCNC(=O)Cn1cccc1C(=O)c1ccccc1)C1CCCCC1,inactive
13,CS(=O)(=O)N1CCC(C(=O)Nc2ccccc2)CC1,inactive
14,Cc1cnc(CNC(=O)CC2C(=O)NCCN2Cc2ccccc2C(F)(F)F)cn1 (stereo not given),inactive
15,CC1Cc2nc(SCC(=O)N3CCCC3)n(C)c(=O)c2S1 (stereo not given),inactive
16,O=C(NC[C@H]1CCCO1)c1cccc2c1C(=O)c1ccc(-c3ccc(F)cc3OCc3ccccc3)cc1S2(=O)=O,inactive
17,CC1=C(C(=O)OCc2ccccc2)C(c2cccc([N+](=O)[O-])c2)NC(=O)N1 (stereo not given),inactive
18,CC1(CC(=O)N/N=C/c2cc(Br)c(O)cc2O)OCCO1,inactive
19,Cc1ccc(N=C2SCCCN2C(=O)c2cccc(N3C(=O)CCC3=O)c2)cc1Cl,inactive
20,COc1ccc(OC)c(NC(=O)C2CCCN2C(=O)C2CCC(C)CC2)c1 (stereo not given),inactive

row,SMILES,Potency
1,CN(C)C(=S)Nc1ccc(S(=O)(=O)N2CCCCC2)cc1,inactive
2,CCc1ccc(S(=O)(=O)NCCc2cn3cccc(C)c3n2)s1,inactive
3,Cc1ccc(S(=O)(=O)N2CCOCC2)cc1C(=O)OC1CCOC1=O (stereo not given),inactive
4,COc1ccc(OC)c(S(=O)(=O)N2CCC(NC(=O)c3ccccc3)CC2)c1,inactive
5,O=C(CN(c1ccccc1F)S(=O)(=O)c1ccccc1)Nc1ccc2c(c1)OCCO2,inactive
6,CC(=O)[C@@]1(O)[C@H](C)CC2C3CC=C4CC(OP(=O)(O)O)CC[C@]4(C)C3CC[C@@]21C (stereo not given in full),inactive
7,NC(=O)c1cc2c3ccccc3ccn2c1-c1ccccc1,inactive
8,CCN(CC)CCCNC(=O)c1cn(C)c(=O)c2c1c1ccccc1n2C,inactive
9,O=C(COC(=O)c1cccc([N+](=O)[O-])c1)NNC(=O)c1cccs1,inactive
10,C[C@@]12C(=O)N(CC3CCCO3)CC(=O)N1[C@H]1c3cc(Cl)ccc3OC[C@@H]1[C@@H]2c1ccccc1 (stereo not given in full),inactive
11,C[C@H](O)[C@@H]1C(=O)N2CCc3ccc(-c4cccc(F)c4)cc3[C@@H]2C[C@@H]1N(C)C(=O)C(C)(C)C,inactive
12,CCN(C(=O)CSc1ncnc2sccc12)c1c(N)n(Cc2ccccc2)c(=O)[nH]c1=O,inactive
13,O=C1NC(CCc2ccccc2)C(=O)N1Cc1ccccc1Cl (stereo not given),inactive
14,COc1ccc(-n2nc(C(=O)Nc3cc(OC)c(OC)c(OC)c3)c3ccccc3c2=O)c(OC)c1,inactive
15,Cc1cc(=O)n2nc(N3CCCC(C(=O)NCc4ccc(Cl)cc4)C3)sc2n1 (stereo not given),inactive
16,CC(C)Cn1cnc2c1c(=O)[nH]c(=O)n2Cc1ccccc1,inactive
17,Cc1cc(-c2ccccc2)nc(N/N=C/c2ccc(N(C)C)cc2)n1,inactive
18,COc1cc(/C=N/NC(=O)Cc2csc(C)n2)ccc1OCC(C)C,inactive
19,CCc1ccccc1N1C(=O)CC(Sc2nccc(C)n2)C1=O (stereo not given),inactive
20,CS(=O)(=O)Nc1cccc(C2=NN(S(=O)(=O)c3ccccc3)C(c3ccco3)C2)c1 (stereo not given),inactive
